Hits are enriched below; roughly 1.3% of the tested compounds scored in any of these assays.
S1P2 ag: S1P2 (human) receptor agonism; O95136; S1P2-expressing cell line, agonist reporter read-out; activation, % at 4.5 µM; 97,000 tested, 0.46% active; in the data active = activation above about 16%;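 also: 0% = vehicle low control and 100% = maximal reference agonist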
GALR2 agonist: GALR2 (human) receptor agonism; O43603; GALR2-expressing cells, agonist activation read-out; activation, % (no concentration beside the values); 140,000 tested, 0.48% active; AID 803; in the data active = activation above about 5%, passing the limit was not always enough;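 also: 0% = vehicle buffer wells and 100% = reference agonist at full effect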
LYP act: increases human PTPN22 phosphatase activity | Q9Y2R2 | activation, % at 2 µM | AID 697 | 96,000 tested, 0.11% active | recombinant LYP, DiFMUP fluorescence; 0 = plate median, 100 = signal doubled;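 active = activation at 2 µM above a set limit, the mean plus 5 SD, cut at about 37% in these data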
Target sequence (Q9Y2R2 whole entry, looked up): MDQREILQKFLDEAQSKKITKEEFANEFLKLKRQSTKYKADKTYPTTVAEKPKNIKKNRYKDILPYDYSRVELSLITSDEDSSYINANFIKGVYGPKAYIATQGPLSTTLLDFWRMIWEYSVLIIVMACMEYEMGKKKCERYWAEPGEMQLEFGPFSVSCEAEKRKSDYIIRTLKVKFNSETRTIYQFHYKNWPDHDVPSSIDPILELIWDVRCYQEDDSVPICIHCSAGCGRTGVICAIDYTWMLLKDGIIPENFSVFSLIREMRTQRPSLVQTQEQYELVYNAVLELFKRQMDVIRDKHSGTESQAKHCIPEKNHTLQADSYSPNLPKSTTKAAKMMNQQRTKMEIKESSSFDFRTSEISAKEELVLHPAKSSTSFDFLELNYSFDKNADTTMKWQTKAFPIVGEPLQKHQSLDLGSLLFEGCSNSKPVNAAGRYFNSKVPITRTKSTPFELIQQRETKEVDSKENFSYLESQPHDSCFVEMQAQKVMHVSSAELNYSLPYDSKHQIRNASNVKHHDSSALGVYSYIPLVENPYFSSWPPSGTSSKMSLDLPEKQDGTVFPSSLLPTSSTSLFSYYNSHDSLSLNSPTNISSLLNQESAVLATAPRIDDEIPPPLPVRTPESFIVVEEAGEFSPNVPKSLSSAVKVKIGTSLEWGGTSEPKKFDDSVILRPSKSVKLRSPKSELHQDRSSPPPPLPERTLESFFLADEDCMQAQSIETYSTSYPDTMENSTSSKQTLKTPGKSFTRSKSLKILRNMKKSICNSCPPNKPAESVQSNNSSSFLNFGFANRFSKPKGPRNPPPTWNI
GALR2 blocker: GALR2 (human) receptor antagonism. GALR2-expressing cells, antagonist mode. inhibition, % at 4 µM. 140,000 tested, 0.39% active. AID 828;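 also: cells stimulated with galanin 1-16 at roughly its EC80; 0% = agonist challenge control and 100% = basal control without agonist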
S1P2 blocker: S1P2 (human) receptor antagonism; O95136; inhibition, % at 5 µM; 97,000 tested, 0.21% active; cell-based S1P2 antagonist assay, inhibition at 5 uM; in the data active = inhibition above about 45%;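 also: CRE beta-lactamase reporter cells expressing human S1P2 stimulated with S1P; 0% = agonist at EC80 alone and 100% = agonist plus reference antagonist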
PTPN22 inh 2: inhibitors of human LYP (PTPN22) phosphatase; 96,000 tested, 0.21% active; recombinant LYP catalytic domain, DiFMUP fluorescence; Q9Y2R2; inhibition, % at 2 µM; AID 640;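 active = inhibition at 2 µM at or above a set limit, the screen mean plus 3 SD, cut at about 24% in these data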;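 also: 0% = DMSO with enzyme and 100% = enzyme fully blocked by orthovanadate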
GALR2 blk conf: GALR2 (human) antagonism confirmed; shares compounds with GALR2 blocker; GALR2-expressing cells, antagonist mode, inhibition; inhibition, % at 4 µM; 480 tested, 60% active;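 also: cells stimulated with galanin at about its EC80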
BLA inhib ctr: counter-screen for GALR2 antagonists: beta-lactamase reporter inhibitors; 480 tested, 36% active; AID 867; CHO NFAT-BLA reporter, beta-lactamase FRET, thapsigargin-stimulated; shares compounds with GALR2 blocker; inhibition, % at 4.2 µM;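 active = inhibition above the mean inhibition across tested compounds plus 3 SD, cut at about 27% in these data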;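 also: 0% = 500 nM thapsigargin stimulated wells and 100% = unstimulated BSA only wells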
Active calls of the source: *; x = no result given. Rule as the data show it, unless noted: active = inhibition above about 27%; inactive = the rest.

SMILES	S1P2 ag	GALR2 agonist	LYP act	GALR2 blocker	S1P2 blocker	PTPN22 inh 2	GALR2 blk conf	BLA inhib ctr
O=C(/C=C/c1ccccc1)Nc1ncn[nH]1	-3	-4	11	30*	28	-5	37*	24
O=C(CC1CCCCC1)Nc1ccccc1-c1ccccc1	x	1	x	-7	x	x	x	x
O=C1OCCN1C(=O)[C@H]1[C@H](c2ccc(F)cc2)C(c2ccc(F)cc2)=NN1c1ccccc1	x	1	x	6	x	x	x	x
CNC(=O)/C(C#N)=C/c1c(N2CC(C)OC(C)C2)nc2ccccn2c1=O (stereo not given)	x	3	x	14	x	x	x	x
Nc1nn(-c2ccccc2)c(N)c1N=Nc1ccccc1	x	-1	x	28*	x	x	16	9
CC1=C(C(=O)OCC(C)C)C(c2ccc(F)cc2)NC(=O)N1 (stereo not given)	1	-1	7	-18	17	-10	x	x
COC(=O)CSc1snnc1-c1ccc(Cl)cc1Cl	-7	-2	4	4	9	-3	x	x
CCN1CC2=C(OC(N)=C(C#N)C2c2cccs2)/C(=C\c2cccs2)C1 (stereo not given)	-6	-3	5	-1	11	-4	x	x
CCOC(=O)c1sc(C)c2c1NC1(CCCCCC1)NC2=O	-1	0	9	3	-15	-9	x	x
COC(=O)C1C(O)=C(C=NCC(C)N=CC2=C(O)C(C(=O)OC)C(C)(C)CC2=O)C(=O)CC1(C)C (stereo not given)	-8	0	-1	6	9	-1	x	x
COC(=O)C1=C(C)Nc2sc(C(N)=O)c(N)c2C1c1ccncc1 (stereo not given)	x	0	x	-1	x	x	x	x
Nc1c(C(=O)Nc2nccs2)sc2nc(-c3cccs3)cc(C(F)(F)F)c12	-7	-1	-11	47*	19	7	27	15
O=C1N/C(=C\c2ccc(N3CCOCC3)c(F)c2)C(=O)N1Cc1ccccc1	-4	-1	13	-4	-7	-10	x	x
O=C1NC(c2ccccc2)C(C(=O)c2cccs2)C(O)(C(F)(F)F)N1 (stereo not given)	-3	-4	0	33*	10	4	9	0
NCCCN1CCOCC1	-4	-2	6	-21	-12	-3	x	x
COc1cc(OC)c(OC)cc1/C=C/C(=O)c1ccc(NS(=O)(=O)c2ccc(C)cc2)cc1	x	-1	x	31*	x	x	21	19
O=C(Nc1ncc(Cc2ccc(SC(F)F)cc2)s1)c1ccc(OC(F)F)cc1	x	3	x	33*	x	x	8	27*
Cc1ccc(SC(C)C(=O)Nc2ccccc2C(=O)N2CCOCC2)cc1 (stereo not given)	-3	-1	6	32*	-10	-9	8	2
CC(=O)c1c(C)[nH]c(C(=O)OCCCCN2C(=O)c3ccccc3C2=O)c1C	-2	0	16	32*	63*	-17	39*	7
CC12CCC(=O)N1C(C(=O)OCC(=O)Nc1cc(S(=O)(=O)N3CCCCC3)ccc1Cl)CS2 (stereo not given)	x	-1	x	2	x	x	x	x
CC(C)(C)C1=C(C#N)C(c2ccncc2)C(C#N)=C(N)O1 (stereo not given)	x	1	x	32*	x	x	14	4
Clc1ccc2nc(N3CCNCC3)nc(-c3ccccc3)c2c1	59*	24*	-5	35*	2	3	30*	50*
O=C(Nc1ccc2nc(-c3cccnc3)[nH]c2c1)C12CC3CC(CC(C3)C1)C2	-7	-3	-5	43*	4	6	30*	10
Oc1ccccc1/C=N/Nc1ccccc1	x	-1	x	30*	x	x	38*	13
S=C(Nc1ccc2cn[nH]c2c1)Nc1ccccc1Cl	x	-1	x	-6	x	x	x	x
SMILES	S1P2 ag	GALR2 agonist	LYP act	GALR2 blocker	S1P2 blocker	PTPN22 inh 2	GALR2 blk conf	BLA inhib ctr
CC(C)Oc1ccc(C(=O)NC2(C(F)(F)F)N=C3SCCN3C2=O)cc1 (stereo not given)	-4	-2	8	1	7	-8	x	x
O=C(Cc1ccccc1)NN1C(=O)C2C3C=CC(C3)[C@@H]2C1=O (stereo not given in full)	x	-1	x	6	x	x	x	x
O=C(NCCN1CCOCC1)c1csc2c1CCCC2	-2	0	-5	-17	-12	1	x	x
Cc1ccccc1Nc1cccc2nonc12	x	-3	x	33*	x	x	38*	47*
CCCCCCNC(=O)CC(NS(=O)(=O)c1ccc(OC)cc1)C(C)C (stereo not given)	x	-2	x	2	x	x	x	x
Cc1ccc(NC(=O)/C=C/c2ccc([N+](=O)[O-])s2)c(C)c1	x	1	x	33*	x	x	54*	55*
C[C@H](CO)NC(=O)[C@@H]1C[C@H]1[C@@H](NP(=O)(c1ccccc1)c1ccccc1)c1ccccc1	x	-3	x	-4	x	x	x	x
O=C(CSCc1nc2ccccc2[nH]1)N1CCN(c2ccc(F)cc2)CC1	-13	-3	30	30*	10	-31	23	11
CCOCCCNc1ncnc2c1[nH]c1ccccc12	-5	-1	-4	29*	20	2	25	16
Cc1onc(-c2ccccc2)c1C(=O)Nc1nc2c(s1)CCCC2	-2	-1	3	27*	-9	-5	8	4
Cc1c(/C=N/n2cnnc2)c2ccccc2n1CCOc1ccc(Cl)cc1	-3	2	-10	2	-17	8	x	x
CCOC(=O)c1cc([N+](=O)[O-])c([N+](=O)[O-])cc1NC(C)=O	x	-1	x	41*	x	x	48*	7
c1nc(NCC2CCCO2)c2[nH]cnc2n1 (stereo not given)	-7	-1	9	0	6	-5	x	x
Cc1nc2nc(-c3cccs3)cn2nc1C	-13	-1	-4	28*	39	3	31*	35*
C=CCn1nc([N+](=O)[O-])nc1Sc1cccc2cccnc12	x	-1	x	31*	x	x	27	11
O=C1OC(c2ccc(Cl)cc2)/C(=C(/O)c2ccccc2)C1=O (stereo not given)	-2	-3	-13	11	2	13	x	x
CCN(CC)S(=O)(=O)c1ccc(Cl)c(C(=O)Nc2ccc(Cl)cc2[N+](=O)[O-])c1	x	-2	x	28*	x	x	20	12
COc1ccc(-c2cnc3c(c2)CCC3(C#N)C#N)cc1	x	1	x	31*	x	x	17	19
CCOc1nc(NC(=O)NS(=O)(=O)c2cccc(Cl)c2)nc(-c2ccccc2)n1	x	-1	x	6	x	x	x	x
O=C(CSc1nnc2scc(-c3ccccc3)n12)Nc1nsc(-c2ccccc2)n1	-2	-1	-17	-5	-15	12	x	x
CC(NC(=O)COC(=O)CC(c1ccccc1)c1ccccc1)c1ccccc1 (stereo not given)	x	-1	x	2	x	x	x	x
NC(=S)N/N=C/c1ccccc1OCCSc1ccc(Cl)cc1	x	-1	x	0	x	x	x	x
Cc1ccc(S(=O)(=O)C/N=C(/NC(=S)N(c2ccccc2)c2ccccc2)c2ccccc2)cc1	-5	-1	-4	0	0	4	x	x
Cc1ccc(NS(=O)(=O)c2ccc(CCC(=O)NC3CC3)cc2)cc1	-3	-4	-2	28*	-4	1	10	11
Cc1cccc(NC(=O)c2ccccc2NC(=O)C2CCCCC2)c1C	-3	-2	5	42*	-8	-3	10	16
